The whole screen tested about 5,500 compounds, of which about 2,000 (36%) were called active. Roughly 18% stayed inconclusive and do not appear here. No stated cut-off is given here; in the data, active means normalized growth mostly below about 0.91 (no sharp cut-off); inconclusive means no clear call, values can overlap the other calls; inactive means mostly above about 0.92. Some of the results follow.
Assay: chemical genetic growth profiling, strain panel (AID 1159580);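 further: tested at 20 µM; growth read once vehicle control cultures reached saturation at 30 °C; 1 = growth at the plate median or of vehicle wells; lower values mean less growth of the strain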
Conditions: growth OD

Measured: normalized growth

c1ccc(N=Nc2ccccc2)cc1
inactive: S. cerevisiae deletion strains, locus YJR066W, strain TOR1, hits give low values 0.95 | S. cerevisiae deletion strains, locus YJR075W, strain HOC1, hits give low values 0.98 | S. cerevisiae deletion strains, locus YKL009W, strain mrt4, hits give low values 1 | S. cerevisiae deletion strains, locus YKL068W, hits give low values 1.02 | S. cerevisiae deletion strains, locus YKL085W, strain MDH1 (second series), hits give low values 1.01 | S. cerevisiae deletion strains, locus YKL085W, strain MDH1, hits give low values 1.01 | S. cerevisiae deletion strains, locus YKL160W, strain elf1, hits give low values 0.996 | S. cerevisiae deletion strains, locus YKL190W, strain CNB1, hits give low values 0.993 | S. cerevisiae deletion strains, locus YKR001C, strain vps1, hits give low values 0.979 | S. cerevisiae deletion strains, locus YKR026C, strain gcn3, hits give low values 0.982 | S. cerevisiae deletion strains, locus YKR091W, strain srl3, hits give low values 0.987 | S. cerevisiae deletion strains, locus YLL001W, strain dnm1, hits give low values 0.977 | S. cerevisiae deletion strains, locus YLL026W, hits give low values 0.986 | S. cerevisiae deletion strains, locus YLL041C, strain sdh2, hits give low values 0.989 | S. cerevisiae deletion strains, locus YLR027C, strain aat2, hits give low values 0.983 | S. cerevisiae deletion strains, locus YLR039C, strain RIC1, hits give low values 0.878 | S. cerevisiae deletion strains, locus YLR058C, strain SHM2, hits give low values 0.992 | S. cerevisiae deletion strains, locus YLR102C, strain apc9, hits give low values 1.03 | S. cerevisiae deletion strains, locus YLR113W, strain HOG1, hits give low values 0.978 | S. cerevisiae deletion strains, locus YLR221C, strain rsa3, hits give low values 0.984 | S. cerevisiae deletion strains, locus YLR258W, strain gsy2, hits give low values 0.974 | S. cerevisiae deletion strains, locus YLR262C, strain YPT6 (second series), hits give low values 0.921 | S. cerevisiae deletion strains, locus YLR262C, strain YPT6, hits give low values 0.887 | S. cerevisiae deletion strains, locus YLR268W, strain sec22, hits give low values 0.988 | S. cerevisiae deletion strains, locus YLR320W, strain mms22, hits give low values 0.993 | S. cerevisiae deletion strains, locus YLR330W, strain CHS5, hits give low values 1.01 | S. cerevisiae deletion strains, locus YLR342W, strain FKS1 (second series), hits give low values 0.966 | S. cerevisiae deletion strains, locus YLR342W, strain FKS1, hits give low values 0.994 | S. cerevisiae deletion strains, locus YLR357W, strain rsc2, hits give low values 0.97 | S. cerevisiae deletion strains, locus YLR370C, strain arc18, hits give low values 0.996 | S. cerevisiae deletion strains, locus YLR371W, strain rom2, hits give low values 1.02 | S. cerevisiae deletion strains, locus YLR384C, strain iki3, hits give low values 0.973 | S. cerevisiae deletion strains, locus YLR418C, strain cdc73, hits give low values 1 | S. cerevisiae deletion strains, locus YML016C, strain PPZ1, hits give low values 1.01 | S. cerevisiae deletion strains, locus YML032C, strain rad52, hits give low values 1.01 | S. cerevisiae deletion strains, locus YML120C, strain ndi1, hits give low values 0.976 | S. cerevisiae deletion strains, locus YML124C, strain tub3, hits give low values 1.03 | S. cerevisiae deletion strains, locus YMR058W, strain fet3, hits give low values 0.99 | S. cerevisiae deletion strains, locus YMR078C, strain ctf18, hits give low values 1.01 | S. cerevisiae deletion strains, locus YMR125W, strain sto1, hits give low values 0.978 | S. cerevisiae deletion strains, locus YMR129W, hits give low values 0.991 | S. cerevisiae deletion strains, locus YMR205C, strain PFK2, hits give low values 0.952 | S. cerevisiae deletion strains, locus YMR223W, strain ubp8, hits give low values 1 | S. cerevisiae deletion strains, locus YMR231W, strain pep5, hits give low values 0.991 | S. cerevisiae deletion strains, locus YMR263W, strain SAP30, hits give low values 0.972 | S. cerevisiae deletion strains, locus YMR307W, strain GAS1, hits give low values 0.945 | S. cerevisiae deletion strains, locus YNL067W, strain RPL9B, hits give low values 0.975 | S. cerevisiae deletion strains, locus YNL071W, strain lat1, hits give low values 1 | S. cerevisiae deletion strains, locus YNL183C, strain NPR1, hits give low values 0.904 | S. cerevisiae deletion strains, locus YNL209W, strain ssb2, hits give low values 0.991 | S. cerevisiae deletion strains, locus YNL233W, strain BNI4, hits give low values 0.971 | S. cerevisiae deletion strains, locus YNL248C, strain rpa49, hits give low values 0.993 | S. cerevisiae deletion strains, locus YNL250W, strain rad50, hits give low values 1.03 | S. cerevisiae deletion strains, locus YNL271C, strain bni1, hits give low values 1.03 | S. cerevisiae deletion strains, locus YNL298W, strain CLA4, hits give low values 1 | S. cerevisiae deletion strains, locus YNL307C, strain MCK1, hits give low values 1 | S. cerevisiae deletion strains, locus YNL322C, strain KRE1 (second series), hits give low values 0.974 | S. cerevisiae deletion strains, locus YNR049C, strain mso1, hits give low values 0.994 | S. cerevisiae deletion strains, locus YNR052C, strain pop2, hits give low values 1.03 | S. cerevisiae deletion strains, locus YOL006C, strain TOP1, hits give low values 0.974 | S. cerevisiae deletion strains, locus YOL012C, strain htz1 0.782 | S. cerevisiae deletion strains, locus YOL147C, strain pex11, hits give low values 1.02 | S. cerevisiae deletion strains, locus YOR001W, strain rrp6, hits give low values 0.991 | S. cerevisiae deletion strains, locus YOR061W, strain CKA2, hits give low values 1 | S. cerevisiae deletion strains, locus YOR069W, strain VPS5, hits give low values 1 | S. cerevisiae deletion strains, locus YOR070C, strain gyp1, hits give low values 0.985 | S. cerevisiae deletion strains, locus YOR080W, strain dia2, hits give low values 0.974 | S. cerevisiae deletion strains, locus YOR083W, strain WHI5, hits give low values 0.989 | S. cerevisiae deletion strains, locus YOR106W, strain vam3, hits give low values 0.987 | S. cerevisiae deletion strains, locus YOR136W, strain idh2, hits give low values 1.02 | S. cerevisiae deletion strains, locus YOR144C, strain elg1, hits give low values 1.02 | S. cerevisiae deletion strains, locus YOR184W, strain ser1, hits give low values 0.912 | S. cerevisiae deletion strains, locus YOR231W, strain MKK1, hits give low values 0.944 | S. cerevisiae deletion strains, locus YOR265W, strain rbl2, hits give low values 0.985 | S. cerevisiae deletion strains, locus YOR270C, strain vph1, hits give low values 1.11 | S. cerevisiae deletion strains, locus YOR290C, strain snf2, hits give low values 0.998 | S. cerevisiae deletion strains, locus YOR316C, strain cot1, hits give low values 1.03 | S. cerevisiae deletion strains, locus YPL051W, strain arl3, hits give low values 0.987 | S. cerevisiae deletion strains, locus YPL055C, strain LGE1, hits give low values 0.995 | S. cerevisiae deletion strains, locus YPL078C, strain atp4, hits give low values 0.979 | S. cerevisiae deletion strains, locus YPL106C, strain sse1, hits give low values 0.98 | S. cerevisiae deletion strains, locus YPL240C, strain hsp82, hits give low values 0.986 | S. cerevisiae deletion strains, locus YPL256C, strain CLN2, hits give low values 0.953 | S. cerevisiae deletion strains, locus YPR119W, strain clb2, hits give low values 1.03 | S. cerevisiae deletion strains, locus YPR141C, strain kar3, hits give low values 1.03 | S. cerevisiae deletion strains, locus YPR163C, strain tif3, hits give low values 1.04 | S. cerevisiae deletion strains, locus YPR167C, strain met16, hits give low values 1.02 | S. cerevisiae deletion strains, strain wtn01, hits give low values 1.04 | S. cerevisiae strains, strain wild type, hits give low values 1
